About 79,000 compounds went through this panel and 15% of them were active in at least one assay; those are over-represented in the sample as a whole. Unmarked numbers belong to inactive results. Calls of active or inactive are those of the source. No stated cut-off is given here; in the data, active means growth inhibition above about 70%; inactive means the rest.
Columns and labels:
[1] = NCI Yeast Anticancer Drug Screen. Data for the rad50 strain (AID 155);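 further: 0% = growth of vehicle-only cultures of the same strain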; settings: S. cerevisiae rad50 strain growth inhibition; at 50.0 µM; hits give high values
How it was run: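 Growth of the mutant yeast was measured after compound exposure and referenced to vehicle-treated cultures.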

[2] = NCI Yeast Anticancer Drug Screen. Data for the mec2-1 strain (AID 157); settings: S. cerevisiae mec2-1 strain, at 50.0 µM, hits give high values
How it was run: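 Readout is yeast growth inhibition, normalised to vehicle-treated controls, in the mec2-1 strain exposed to compound.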

[3] = NCI Yeast Anticancer Drug Screen. Data for the sgs1 mgt1 strain (AID 161);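 further: 0% = growth of cultures given vehicle only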; settings: S. cerevisiae sgs1 mgt1 strain, at 50.0 µM, hits give high values
How it was run: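 Compounds are added to genetically altered yeast, and growth is compared with cultures given vehicle alone to give percent inhibition.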

[4] = NCI Yeast Anticancer Drug Screen. Data for the cln2 rad14 strain (AID 165);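 further: 0% = growth equal to vehicle treated cultures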; settings: S. cerevisiae cln2 rad14 strain, at 50.0 µM, hits give high values
How it was run: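 Relative to vehicle controls, growth inhibition of compound-treated cln2 rad14 yeast was recorded.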

[5] = NCI Yeast Anticancer Drug Screen. Data for the bub3 strain (AID 167); settings: S. cerevisiae bub3 mutant strain, at 50.0 µM, hits give high values
How it was run: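 Whole-cell yeast assay. The mutant strain was incubated with compounds, and growth inhibition was determined by comparison with vehicle-treated cells.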

[6] = NCI Yeast Anticancer Drug Screen. Data for the mlh1 rad18 strain (AID 175); settings: S. cerevisiae mlh1 rad18 strain growth inhibition; at 50.0 µM; hits give high values
How it was run: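 Test agents were incubated with a yeast strain of defined genotype (DNA damage repair defect). Inhibition of growth was derived by comparison with vehicle-exposed cultures.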

Row | Compound | growth inhibition [1] | growth inhibition [2] | growth inhibition [3] | growth inhibition [4] | growth inhibition [5] | growth inhibition [6]
1 | O=C(CC(C(=O)c1cccs1)c1cccs1)c1ccccc1Cl (configuration not stated) | -10% | -27.6% | -12.6% | -11.3% | -3.8% | -8.15%
2 | Cc1ccc(O)cc1C(=O)O | -32% | -14.7% | -0.95% | 8.05% | -3.75% | 5.4%
3 | CCOC(=O)C(C(=O)CC)C(=O)OCC | 14.3% | 11.3% | 16.2% | 7.65% | 14.2% | 13.4%
4 | CC(=N\N=C\c1ccccn1)/C(C)=N/N=C(C)/C(C)=N/N=C(C)/C(C)=N/N=C/c1ccccn1 | 31.7% | 22.2% | 21.4% | 14.2% | 15.2% | -34%
5 | Cc1c([N+](=O)[O-])cc(C(C)(C)C)c(OC(=O)C(Cl)(Cl)Cl)c1[N+](=O)[O-] | 58.3% | 72.5% (active) | 73.9% (active) | 78.8% (active) | 88.9% (active) | 72.8% (active)
6 | CC(C)(C)NC(=O)NCc1cccc(Cl)c1 | 0.25% | -19.6% | -4.15% | -36.1% | -3% | -3.25%
7 | ClC[P+](c1ccccc1)(c1ccccc1)c1ccccc1 | 38.2% | 19.3% | 13.2% | 11.6% | 24.8% | 33.4%
8 | C[Si](C)(C)/C(=N/Nc1ccc([N+](=O)[O-])cc1[N+](=O)[O-])c1ccccc1 | -13.2% | 9.9% | -12.9% | -13.6% | -7.9% | -7.15%
9 | NNc1nnc(Cl)c2c1ncn2Cc1ccccc1 | -16.9% | -7.45% | 23.1% | -21.4% | 2.75% | 20.6%
10 | CC(C)OCN1COCN=C1NC#N | 38.2% | 12.2% | 23.1% | 28.7% | -10.4% | 33%
11 | c1cnc2[nH]cnc2n1 | 2.3% | 0.6% | -3.3% | 5.75% | 4.85% | -10.1%
12 | O=C(NCCNC(=O)c1cccc([N+](=O)[O-])c1O)c1cccc([N+](=O)[O-])c1O | 19.6% | 6.8% | -2.85% | -9% | -3.2% | 11.8%
13 | CS(=O)(=O)c1ccc(/C=C2/C=Cc3ccccc32)cc1 | 19.1% | 13.2% | 6.35% | 15.4% | 30.2% | 14.7%
14 | CCOC(=O)C(NC(=O)c1ccccc1)C1NC(C(=O)O)C(C)(C)S1 (configuration not stated) | -23.1% | 5.6% | -5.1% | -21.8% | 0.8% | 3.55%
15 | Cc1ccccc1N1C(=O)[N+]2(CCCCC2)N=C1[O-] | -11.1% | 2.2% | -13.3% | -42.5% | -3.9% | -12.6%
16 | CN(C)c1ncnc2c1cnn2C1OC(CO)C(O)C1O (configuration not stated) | 5.85% | 14.2% | 17.3% | 15.2% | 19.6% | 30.7%
17 | CCOC(=O)NN(C(=O)OCC)C(C(C)=O)c1ccccc1 (configuration not stated) | 3.95% | -3.35% | -10.8% | -9.35% | -0.7% | 17.3%
18 | CC(=O)OC1CCC2(C)C(=CCC3C2CCC2(C)C(/C(C)=N/NC(N)=O)CCC32)C1 (configuration not stated) | 14.4% | -2.8% | -0.1% | -39.6% | -0.6% | -0.5%
19 | CC(C)C(CC1CCCCC1)C(C)O (configuration not stated) | -7.65% | -0.45% | -14.6% | -14.4% | -9.35% | -17.6%
20 | Cc1ccc(/C=N/NC(N)=O)cc1 | 25.6% | 15.8% | 12.3% | 10.4% | 17.2% | -3.85%
21 | COc1ccc(Cc2ccc(CO)cc2)cc1 | 4.6% | -18.9% | -31.9% | -20% | -7.7% | -14.2%

Row | Compound | growth inhibition [1] | growth inhibition [2] | growth inhibition [3] | growth inhibition [4] | growth inhibition [5] | growth inhibition [6]
22 | N#Cc1ccc([N+](=O)[O-])n1CCO | 9.7% | 8.7% | 35% | -0.05% | 15.6% | 19.3%
23 | O=C(Nc1ccccc1C(=O)O)C(=O)C(C(=O)c1ccccc1-c1ccccc1)C1OC(=O)c2ccccc21 (configuration not stated) | 26.1% | 5.65% | 4.2% | -38.6% | 6.25% | 13.9%
24 | Clc1ccc(Nc2nc3ccccc3nc2-c2cccs2)cc1Cl | -13.4% | 4.55% | 1.2% | -7.5% | -3.05% | -2.1%
25 | CCCCC(CC)COB(OCC(CC)CCCC)OCC(CC)CCCC (configuration not stated) | -41% | -38.3% | -22.1% | -0.8% | -23.2% | -24.3%
26 | Cc1cc(N=C2C=C(Nc3cc(C)on3)C(=O)c3ccccc32)no1 | -8.9% | -1.25% | -21.4% | 1.05% | -14.7% | 6.05%
27 | O=S(=O)(Nc1cccc(C2=NCCN2)c1)c1cccc2c(S(=O)(=O)Nc3cccc(C4=NCCN4)c3)cccc12 | -9.6% | -25.9% | -30.1% | -19% | -12.2% | -22.1%
28 | COC(=O)c1cc(NC(=O)Nc2ccc(F)c([N+](=O)[O-])c2)cc(C(=O)OC)c1 | 8.9% | 4.85% | -4.6% | 7.3% | -1.3% | 26.8%
29 | CCN(CC)/[N+]([O-])=N/OC | -13.6% | -0.3% | 10.9% | 13.4% | 10.3% | 1.35%
30 | NC(=O)COc1ccccc1 | -14.5% | -8.75% | -1.1% | 14.6% | -0.15% | 27.9%
31 | CC1(C)C/C(=C\c2ccc([N+](=O)[O-])cc2)C(=O)c2ccccc21 | 80.3% (active) | 71.7% (active) | 77.5% (active) | 40.3% | 76.5% (active) | 89% (active)
32 | COc1ccc(-c2cc(-c3ccccc3)[nH]c(=S)c2C#N)cc1 | -23.8% | -19.8% | -55.4% | -19.1% | 13.3% | -30.1%
33 | c1ccc(-c2cc3ccccc3c(-c3ccccc3)c2-c2ccccc2)cc1 | -18.6% | -1.75% | -4.8% | -1.85% | -2.65% | -15.9%
34 | NC(=O)C(=O)c1ccccc1 | -6.65% | -27.1% | -2% | -3% | -19.6% | -19.7%
35 | O=C(/C=C(\c1ccccc1)C1C2C=CC(C2)C1c1ccccc1)c1ccccc1 (configuration not stated) | 61.6% | 64.2% | 91.7% (active) | 49% | 75.2% (active) | 88.8% (active)
36 | CCc1ccccc1NC(=O)Nc1cc(C)ccn1 | 25.6% | 12.9% | 21.8% | 21.3% | 32% | 27.9%
37 | O=C1C(c2ccccc2)=C(c2ccccc2)C(c2ccc(Cc3ccc(C4=C(c5ccccc5)C(=O)C(c5ccccc5)=C4c4ccccc4)cc3)cc2)=C1c1ccccc1 | 20.1% | 32.4% | 16.8% | 14.6% | 15.1% | 26.6%
38 | CCOC(NC(C)=O)C(O)c1ccc(Cl)cc1 (configuration not stated) | 20.1% | 11.2% | 13.1% | -41.5% | -9.9% | 18.2%
39 | Clc1ccc(Cc2ccc(Br)cc2)cc1 | 43.6% | -10.3% | 38.5% | 2.45% | 49% | 13.2%
40 | O=C(Nc1cccc2ccccc12)c1ccccc1F | -1.35% | 16.8% | 14.9% | -2.15% | 21.1% | 11.8%
41 | CC(C)CC(NC(=O)CNC(=O)/C=C/c1ccco1)C(N)=O (configuration not stated) | -16.9% | -29% | -9.2% | -11.2% | -10.1% | -18.5%
42 | C/C(=N/NC(N)=O)C1=CCCC1 | 2.9% | -2.05% | -6.6% | 11% | 7.55% | -9.1%
